Results taken from PubChem BioAssay AID602329 (Broad Institute, 2012).
In all, about 360,000 compounds went through this assay and about 510 (0.14%) were called active. The list comes from a sample in which actives are over-represented; it also holds similar structures and randomly drawn compounds. A number with no mark means an inactive call.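 The calls were made as follows: active = mean normalized replicate activity at least 40 and at least half of replicates scoring 40 or more; inconclusive = only one of the two criteria met; inactive = mean below 40 and under half of replicates reaching 40.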

What follows are compounds tested against DNA repair and recombination protein RAD54-like (Homo sapiens) (UniProt Q92698) (assay: RAD54 Holliday junction migration blockers – biochemical, fluorescence, single point, primary screen (AID 602329;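 also: 0% = median of neutral control wells and 100% = median of positive control wells; inhibitors cause a drop in the FAM fluorescence signal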)). Settings: RAD54 Holliday junction branch migration, FAM/BHQ fluorescence; at 10.4 µM; active compounds read high.
DNA repair and recombination protein RAD54-like (Homo sapiens), sequence (Q92698 whole entry, looked up): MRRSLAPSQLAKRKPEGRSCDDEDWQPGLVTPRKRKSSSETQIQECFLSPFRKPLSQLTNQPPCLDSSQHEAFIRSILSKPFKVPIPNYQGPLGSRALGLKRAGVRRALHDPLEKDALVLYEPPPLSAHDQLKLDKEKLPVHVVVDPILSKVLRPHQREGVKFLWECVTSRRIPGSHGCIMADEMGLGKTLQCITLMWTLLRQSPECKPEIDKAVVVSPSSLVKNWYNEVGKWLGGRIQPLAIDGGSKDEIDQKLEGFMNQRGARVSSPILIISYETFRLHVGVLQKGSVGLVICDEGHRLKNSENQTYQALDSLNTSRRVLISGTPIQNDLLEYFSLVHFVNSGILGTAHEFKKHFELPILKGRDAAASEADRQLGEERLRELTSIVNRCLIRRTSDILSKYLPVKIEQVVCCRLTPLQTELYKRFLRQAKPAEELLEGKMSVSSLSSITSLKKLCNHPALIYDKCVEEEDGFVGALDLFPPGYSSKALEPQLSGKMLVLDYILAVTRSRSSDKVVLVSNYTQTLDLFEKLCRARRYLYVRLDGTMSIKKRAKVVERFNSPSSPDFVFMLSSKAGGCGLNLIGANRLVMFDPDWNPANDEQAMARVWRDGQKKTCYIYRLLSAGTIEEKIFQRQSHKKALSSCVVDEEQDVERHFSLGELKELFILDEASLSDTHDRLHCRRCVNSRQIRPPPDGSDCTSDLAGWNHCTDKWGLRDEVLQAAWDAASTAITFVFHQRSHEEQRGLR
In the case of `CN1CCN(c2cc(N3CCNCC3)ccc2[N+](=O)[O-])CC1`, the inhibition is reported as 68% (active). `O=C(O)[C@H]1[C@H](CO)[C@H]2Cn3c(ccc(-c4ccccc4)c3=O)[C@@H]1N2S(=O)(=O)c1ccccc1F` was tested, and the inhibition was 6.58%. In the case of `C[C@H](CO)N1C[C@H](C)[C@H](CN(C)C(=O)Oc2ccc3ccccc3c2)OCc2cnnn2CCCC1=O`, the inhibition is reported as -17.1%. `COC(=O)[C@H]1[C@H](CO)[C@H]2Cn3c(ccc(-c4cccc(F)c4)c3=O)[C@@H]1N2Cc1ccccc1` showed an inhibition of 9.7%. In the case of `CCOc1cccc(=NC2CCCCC2)c2c(C)[nH]c(C)c12`, the inhibition is reported as 76.8% (active). Compound `COc1cccc(-c2ccc3n(c2=O)C[C@@H]2[C@@H](CO)[C@H](C(=O)O)[C@H]3N2C(=O)c2cnccn2)c1` has an inhibition of -0.151%. With `COC(=O)[C@H]1[C@H](CO)[C@H]2Cn3c(ccc(C4=CCCC4)c3=O)[C@@H]1N2C(=O)CC1CC1` the inhibition was 1.44%. In the case of `O=C(O)[C@@H]1[C@@H](CO)[C@@H]2Cn3c(ccc(-c4ccccc4F)c3=O)[C@H]1N2C(=O)c1cccnc1`, the inhibition is reported as -3.76%. `COC(=O)[C@@H]1[C@@H](CO)[C@@H]2Cn3c(ccc(C4=CCCCC4)c3=O)[C@H]1N2CC1CC1` was tested, and the inhibition was -6.66%. In the case of `COc1cccc(-c2nc3ccc(N4CCN(C)CC4)cc3[nH]2)c1`, the inhibition is reported as 19.3%.
